Bioassay records (PubChem)
Most compounds without a hit are left out; they make up all but 8.1% or so of the library.
MITF inhib: MITF inhibition; inhibition, % (no concentration beside the values); 37,000 tested, 0.28% active; AID 2240; TRPM1 promoter luciferase, luminescence, 24 h; in the data active = inhibition above about 85%; inconclusive = no clear call, values can overlap the other calls; inactive = below about 68%;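 also: human melanocyte line stably carrying TRPM1 promoter luciferase reporter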
PD-1 reverse act: activators reversing PD-1 mediated T-cell inhibition. AID 2316. primary human CD4 T cells, PD-L1 beads, CellTiter-Glo 96 h. 29,000 tested, under 10 active. activation, % (concentration not given with the values); call rule not given here;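 also: 0% = median vehicle wells and 100% = positive control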
NOMO-1 viab: STK33 inhibitor candidate reducing NOMO-1 cell viability; NOMO-1 AML viability, CellTiter-Glo luminescence, 72 h; inhibition, % (no concentration beside the values); 37,000 tested, 7.5% active; AID 2330; in the data active = inhibition above about 80%; inconclusive = no clear call, values can overlap the other calls
Hedgehog inh: Sonic Hedgehog pathway inhibition | Shh-LIGHT2 Gli-luciferase reporter, 30 h | inhibition, % (no concentration beside the values) | 22,000 tested, 2.1% active | AID 2313;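 active = mean inhibition across valid replicates above about 65%, limit read from the data; inconclusive = mean under the limit, yet half or more replicates past it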;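 also: pathway switched on by Shh-conditioned medium diluted 1 in 25 in low serum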
Starred values were filed as active, the others as inactive; ? = inconclusive; . = no result shown.

SMILES	MITF inhib	PD-1 reverse act	NOMO-1 viab	Hedgehog inh
C[C@@H]1CN([C@@H](C)CO)C(=O)c2cccc(NC(=O)C3CCCCC3)c2O[C@@H]1CN(C)Cc1ccc(C(=O)Nc2ccccc2N)cc1	32	-4	127*	.
C[C@@H]1CN([C@H](C)CO)C(=O)c2cccc(NC(=O)NC3CCCCC3)c2O[C@@H]1CN(C)C(=O)Nc1ccc(C(F)(F)F)cc1	39	.	67	-2
COc1ccc(NC(=O)C(C(=O)Nc2ccc(OC)cc2)C23CC4CC(CC(C4)C2)C3)cc1	1	0	48	-29
C[C@H](CO)N1C[C@H](C)[C@@H](CN(C)Cc2ccc(C(=O)Nc3ccccc3N)cc2)Oc2c(NC(=O)c3nc4ccccc4s3)cccc2C1=O	22	-1	110*	.
CCCc1nc2c([nH]1)C(c1cccc(O)c1)C(C#N)=C(N)O2 (centres undefined)	28	-3	24	20
COc1ccc(OC)c(C2Nc3nc4ccccc4n3C(C)=C2C(=O)Nc2ccc(C)cc2C)c1 (centres undefined)	5	-1	85*	.
O=C(CSc1nc(-c2ccccc2)cc(=O)[nH]1)NCC1CCCO1 (centres undefined)	-6	.	16	.
Cc1cc(=O)[nH]c(SCCOc2ccc(C(=O)c3ccccc3)cc2)n1	13	1	-22	.
COc1ccc(NC(=O)Nc2ccc3c(c2)C(=O)N([C@H](C)CO)C[C@@H](C)[C@@H](CN(C)Cc2ccc(-c4ccccc4)cc2)O3)cc1	-2	.	94*	31
COc1ccc(-c2nc3ccc4ccccc4c3c3c2CCC3)cc1	-74	0	-5	-106
C[C@@H]1CN([C@H](C)CO)C(=O)Cc2cc(NC(=O)NC3CCCCC3)ccc2O[C@@H]1CN(C)Cc1ccc(Oc2ccccc2)cc1	28	-3	111*	.
O=C(NC(Nc1ccc(Cl)cc1)C(=O)c1ccccc1)c1ccccc1 (centres undefined)	0	0	34	17
C[C@@H]1CN([C@@H](C)CO)C(=O)c2cc(NC(=O)Nc3cccc4ccccc34)ccc2O[C@H]1CN(C)Cc1ccc(C(F)(F)F)cc1	8	1	87*	-23
COc1cccc(N(CC(=O)Nc2c(C)cc(C)cc2C)S(C)(=O)=O)c1	3	.	-13	.
COC1C(OC)N(S(=O)(=O)c2ccc(C)cc2)CCN1S(=O)(=O)c1ccc(C)cc1 (centres undefined)	-2	-3	7	15
O=C(CCn1cnc2ccccc2c1=O)Nc1ccc(F)cc1	-27	2	-12	.
C[C@H](CO)N1C[C@H](C)[C@@H](CN(C)C(=O)Nc2ccc(F)cc2)Oc2c(NC(=O)Nc3ccc(C(F)(F)F)cc3)cccc2C1=O	-4	.	42	6
CCN(CC)C(=O)c1sc(NC(=S)Nc2cnccn2)c(C(=O)OC)c1C	5	1	12	.
C[C@@H]1CN([C@H](C)CO)C(=O)c2cc(NS(=O)(=O)c3ccc(Cl)cc3)ccc2O[C@@H]1CN(C)Cc1ccc(C(F)(F)F)cc1	35	-2	116*	.
C[C@H](CO)N1C[C@H](C)[C@@H](CN(C)Cc2ccc3c(c2)OCO3)Oc2c(NC(=O)CCCCCC(=O)Nc3ccccc3N)cccc2C1=O	24	0	123*	.
COc1ccc(S(=O)(=O)Nc2ccc3c(c2)C(=O)N([C@@H](C)CO)C[C@H](C)[C@H](CN(C)Cc2ccc(Cl)c(Cl)c2)O3)cc1	8	0	93*	20
C[C@@H]1CN([C@H](C)CO)C(=O)c2cc(NS(=O)(=O)c3ccc(F)cc3)ccc2O[C@@H]1CN(C)Cc1ccc(C(=O)Nc2ccccc2N)cc1	16	-1	108*	.
C[C@@H]1CN([C@H](C)CO)C(=O)Cc2cc(NC(=O)Nc3ccc(F)cc3)ccc2O[C@@H]1CN(C)Cc1ccccc1	2	0	52	13
C[C@@H]1CN([C@@H](C)CO)C(=O)c2cccc(NC(=O)C3CCCCC3)c2O[C@@H]1CN(C)Cc1ccc(Cl)c(Cl)c1	47	-4	96*	31
Cc1nc(SCC(=O)Nc2ccc(I)cc2)nc2c1CCCC2	5	.	-13	.
SMILES	MITF inhib	PD-1 reverse act	NOMO-1 viab	Hedgehog inh
C[C@@H]1CN([C@@H](C)CO)C(=O)c2cc(NC(=O)Nc3ccc(F)cc3)ccc2O[C@H]1CN(C)Cc1ccc(C(F)(F)F)cc1	37	-3	113*	.
O=C(CCN1C(=O)c2ccccc2S1(=O)=O)Nc1ccc(Oc2ccccc2)cc1	6	1	6	.
O=C(O)COc1ccc(NC(=O)c2cccc(I)c2)cc1	-3	2	-16	.
Cc1ccc(S(=O)(=O)N(C)C[C@@H]2Oc3ccc(NC(=O)Nc4ccc(C(F)(F)F)cc4)cc3C(=O)N([C@@H](C)CO)C[C@@H]2C)cc1	15	-1	83*	.
CCOC(=O)c1c(CSc2nc(C)ccc2C#N)oc2ccc(OC(C)=O)cc12	66	-2	117*	100*
C[C@H]1CN([C@@H](C)CO)C(=O)c2cccc(NC(=O)CCCCCC(=O)Nc3ccccc3N)c2O[C@H]1CN(C)Cc1ccc(Cl)c(Cl)c1	47	0	120*	.
c1ccc2cc3c(Nc4ccc(N5CCOCC5)cc4)ccnc3cc2c1	11	-1	136*	.
Cc1cc(-n2c(SCC(=O)Nc3ccccc3)nnc2-c2cccnc2)ccc1Cl	-2	-3	31	.
CCN(CC)CCOc1ccccc1	19	0	-1	0
CC(C)(C)c1ccc(OCC(=O)Nc2ccccc2C(N)=O)c(Br)c1	-90	-1	23	.
O=C(Nc1ccc(Br)cc1)C12CC3CC(CC(C3)C1)C2	-2	0	10	-15
O=C(CCCN1CCNCC1)c1ccc(F)cc1	-18	1	7	-7
CCn1c(=NC(=O)c2ccc(S(=O)(=O)N(C)C)cc2)sc2ccccc21	-45	0	87*	-135
Cc1cc(C)c(C#N)c(SCC(=O)c2cc3ccccc3oc2=O)n1	-47	.	8	.
Cc1ccc(-n2c(SCC(=O)Nc3ccc(F)c(F)c3)nnc2-c2ccc(Cl)cc2)cc1	4	.	?	.
Cn1c(=O)c2c(nc(NCc3cccnc3)n2Cc2cccc(Br)c2)n(C)c1=O	10	-3	?	.
CNc1ccccc1C(=O)N1CCc2c([nH]c3ccccc23)C1=O	-13	.	95*	21
C[C@@H]1CN([C@@H](C)CO)C(=O)c2cccc(NC(=O)C3CCCCC3)c2O[C@H]1CN(C)Cc1ccc(Oc2ccccc2)cc1	77	-5	120*	-21
O=C(COc1ccccc1)Nc1ccc2nn(-c3ccc(Cl)cc3)nc2c1	-70	2	16	.
